Consider 40 compounds from PubChem BioAssay (Tox21).

Structures are written as SMILES. Values joined by “and” are separate entries in the source; they are usually repeats but may differ in a detail not shown here. Equal entries are not always repeated. Records with an inconclusive call do not appear. Where a call stands in place of a potency, no number is given. Active and inactive are the calls of the source. The call rests on the fitted dose curve.
Potency means the concentration at half of the fitted maximal effect.

A short description of this experiment: qHTS assay to identify small molecule antagonists of the sonic hedgehog signaling (Shh) pathway (AID 1259369). Further: nearly all actives have a fitted effect of over 45% in size. Conditions: NIH/3T3 Gli1-Luc reporter, Shh antagonist, luminescence 24 h; series mostly up to 92.4 µM. The text has this: U.S. Tox21 Program National Center for Advancing Translational Sciences [NCATS] NIH Chemical Genomics Center [NCGC] U.S. Environmental Protection Agency [EPA] National Institutes of Environmental Health Sciences [NIEHS] National Toxicology Program [NTP] U.S. Food and Drug Administration [FDA] Tox21 Assay Overview: The sonic hedgehog (Shh) pathway is essential for normal embryonic development. Dysregulation of the Shh pathway can cause severe developmental defects in organs. Therefore chemicals that interfere with the pathway are potential developmental toxicants. A cell line designated 3T3Gli1-Luc (DMB/OARSA/CFSAN/FDA, Laurel, MD), a NIH/3T3 derived clone containing stably integrated Gli1-Luc reporter is used to detect chemical interference of the Shh pathway, by changes in the expression of the firefly Luc gene under the control of the Gli1 transcriptional response element. This cell line was used to screen Tox21 libraries for identifying and prioritizing the potential developmental toxicants that interfere Shh pathway. Conditioned medium-stimulated mode was used to screen for chemicals inhibiting Shh signaling.
Tox21 Assay Protocol Summary: 3T3 Gli1-Luc cells were dispensed at 2,000 per well in 5uL of culture medium into white solid bottom 1536-well plates (Greiner Bio-One, Monroe, NC) using a Multidrop Combi (Thermo Scientific, Waltham, MA) dispenser. The assay plates were incubated at 37 C and 5% CO2 for 4hr, and then 23nL of compounds dissolved in DMSO and positive control were transferred using a Pintool station (Wako, San Diego, CA). The compound transfer was followed by the addition of 1ul conditioned medium or assay buffer using two separate tips of Flying Reagent Dispenser (FRD, Aurora Discovery, San Diego, CA). The assay plates were incubated at 37C and 5% CO2 for 24hr. For luciferase read, 4uL of Amplite Luciferase reporter gene assay reagent (AAT Bioquest, Inc. Sunnyvale, CA) was added to each well of the assay plates using FRD and incubated at room temperature for 30min. The luminescence signal was measured using a ViewLux plate reader (Perkin Elmer, Shelton, CT).
For orientation: qHTS replaces the single test concentration by a dilution series.
As to `CCOP(=S)(S)OCC`, the Potency entry is “inactive”.
Turning to `CCCCC(CC)COC(=O)c1c(Br)c(Br)c(Br)c(Br)c1C(=O)OCC(CC)CCCC` (stereo not given), the Potency result is “inactive”.
The same measure, in the same setting: then `C[Si](Cn1cncn1)(c1ccc(F)cc1)c1ccc(F)cc1`, with 8.92 µM (active).
In the case of `Nc1c(Br)cc(Br)c2c1C(=O)c1ccccc1C2=O`, the activity change, negative = inhibition was -1.9% [at 19 µM] (inactive).
`CCNC(=O)NC(=O)/C(C#N)=N/OC`: the Potency result was “inactive”.
Still for that read-out and setting: in the case of `[Cl-].[Cl-].[Hg+2]` it was 34.2 nM (active) and 243 nM (active); in that of `CCOC(C(=O)OCCN(C)C)(c1ccccc1)c1ccccc1`, “inactive”; in that of `FC(F)OC(F)(F)C(F)Cl` (stereo not given), “inactive”.
Same read-out and setting: in the case of `ClCc1ccccc1Cl` it was “inactive”.
Still for that read-out and setting: then `CCCCCl`, with “inactive”; and `Clc1ccc2ccccc2c1`, with “inactive”.
With `O=C(O)c1ccc(=O)[nH]c1`, the Potency result was “inactive”.
For `Nc1cc(Cl)cc(C(=O)O)c1Cl`, the Potency result is “inactive”.
With `CCCC[N+]1(C)[C@@H]2CC(OC(=O)[C@H](CO)c3ccccc3)C[C@H]1[C@@H]1O[C@@H]12` (stereo not given in full), the Potency entry was “inactive”.
Same read-out and setting: then `CCOP(=O)(O)C(N)=O`, with “inactive”.
The same measure, in the same setting: in the case of `O=C1c2ccccc2C(=O)N1SC(Cl)(Cl)Cl` it was 1.07 µM (active) and 1.93 µM (active).
Same read-out and setting: in the case of `CC(C)(C)N(NC(=O)c1ccc(Cl)cc1)C(=O)c1ccccc1` it was “inactive”; in that of `COc1ccc(C(=O)c2c(C)n(CCN3CCOCC3)c3ccccc23)cc1`, “inactive”; in that of `C=CCc1ccc(OC(=O)Cc2ccccc2)c(OC)c1`, “inactive”.
With `CCC1(C2=NCCN2)Cc2ccccc2O1` (stereo not given), the Potency entry was “inactive”.
Still for that read-out and setting: in the case of `CCCC1CCCCN1` (stereo not given) it was “inactive”; in that of `CCC(C)(C)O`, “inactive”.
On the same count and under the same terms, then `O=C(N[C@H]1CN2CCC1CC2)c1ccc2c(c1)OCCO2`, with “inactive”.
In the case of `C=CC(=O)NC(C)(C)CC(C)=O`, the Potency result is “inactive”.
The same measure, in the same setting: then `O=C(O)c1cc(I)cc(I)c1I`, with “inactive”.
Still for that read-out and setting: in the case of `COc1ccc(C(O)(c2cncnc2)C2CC2)cc1` (stereo not given) it was “inactive”; in that of `O=C(O)C(Cl)(Cl)Br`, “inactive”; in that of `CCCCC#N`, “inactive”.
The same measure, in the same setting: in the case of `COC1CC(=C(c2cccs2)c2cccs2)C[N+](C)(C)C1` (stereo not given) it was “inactive”; in that of `CCCCCCCCn1sccc1=O`, 1.37 µM (active) and 1.02 µM (active).
For the compound `O=C(Cl)OCCOCCOC(=O)Cl`, the Potency entry is “inactive”.
Regarding `CC(C)c1ccc(OP(=O)(Oc2ccc(C(C)C)cc2)Oc2ccc(C(C)C)cc2)cc1`, the Potency was 13.8 µM (active) and 12.2 µM (active) and 15.3 µM (active).
As to `CCOP(=S)(OCC)Oc1ccc(S(C)=O)cc1` (stereo not given), the Potency entry was “inactive”.
Regarding `CCCCC1C(=O)NC(=O)N(C2CCCCC2)C1=O` (stereo not given), the Potency result was “inactive”.
Same read-out and setting: then `CCC[N+](CCC)(CCC)CCC`, with “inactive”; and `COC(=O)Cc1ccccc1`, with “inactive”.
Still for that read-out and setting: in the case of `CNC(=O)Oc1cccc(N=CN(C)C)c1` it was “inactive”; in that of `CCc1cnc(C2=NC(C)(C(C)C)C(=O)N2)c(C(=O)O)c1` (stereo not given), “inactive”; in that of `C1CS1`, “inactive”.
The same measure, in the same setting: then `CC(C)(C)OOC(C)(C)CCC(C)(C)OOC(C)(C)C`, with “inactive”.
